HEK293 cAMP ctrl: counter-screen for TSHR agonists: cAMP increase in parental HEK293; hit rate 2.5% among 73,000; Potency, µM (doses to about 57.1 µM), for inactives: top-dose activation, actives largely listed as activators; AID 938; parental HEK293 CNG cAMP sensor, membrane potential fluorescence; further: % of control where 0% means no effect; nearly all actives have a fitted effect of over 55% in size
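Parental HEK 293 cells stably expressing a modified CNG channel (no TSHR) report cAMP rise as membrane depolarization. Membrane potential dye with 100 uM RO 20-1724 was loaded for 60 min at room temperature, then compound added for 30 min; fluorescence read at 590 nm.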
TSHR ag: TSH receptor (human) agonism | AID 926 | hit rate 0.48% among 73,000 | P16473 | HEK293-CNG-TSHR cells (CNG channel as cAMP sensor), membrane potential dye, cAMP | Potency, µM (highest dose often 57.1 µM), inactives show at the highest dose activation, hits mostly activators; active means well fitted activation curve with a large enough effect in the main read-out, with a control signal flat, not every such curve was filed as active; inconclusive means small, poorly fitted or top-dose-only effect, or a change in a side signal; inactive means no such curve, though single readings can be large or run the other way; % of control where 0% means no effect;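 further: the control signal comes from parental cells without the receptor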
Target sequence (P16473 whole entry, looked up): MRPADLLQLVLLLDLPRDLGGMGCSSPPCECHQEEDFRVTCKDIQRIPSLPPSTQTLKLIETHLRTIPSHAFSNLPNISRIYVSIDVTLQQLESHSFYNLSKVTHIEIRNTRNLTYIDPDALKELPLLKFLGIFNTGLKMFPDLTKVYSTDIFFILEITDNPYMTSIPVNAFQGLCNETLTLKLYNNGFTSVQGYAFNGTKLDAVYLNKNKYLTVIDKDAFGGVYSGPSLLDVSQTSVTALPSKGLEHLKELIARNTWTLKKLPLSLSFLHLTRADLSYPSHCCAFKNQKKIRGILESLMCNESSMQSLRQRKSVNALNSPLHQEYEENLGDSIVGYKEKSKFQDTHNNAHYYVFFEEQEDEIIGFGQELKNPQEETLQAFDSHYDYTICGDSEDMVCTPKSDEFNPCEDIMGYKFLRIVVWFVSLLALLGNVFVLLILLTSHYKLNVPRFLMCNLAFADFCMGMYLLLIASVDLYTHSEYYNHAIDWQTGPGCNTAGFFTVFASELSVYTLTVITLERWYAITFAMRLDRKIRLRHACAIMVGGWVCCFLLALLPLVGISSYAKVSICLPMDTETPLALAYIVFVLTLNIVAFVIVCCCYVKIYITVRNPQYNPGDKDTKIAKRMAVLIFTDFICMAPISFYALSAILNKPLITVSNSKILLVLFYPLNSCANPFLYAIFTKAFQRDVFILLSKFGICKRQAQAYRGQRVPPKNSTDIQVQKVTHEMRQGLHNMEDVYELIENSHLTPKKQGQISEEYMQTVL
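HEK 293 cells stably expressing TSHR and a cAMP-gated CNG channel; parental CNG-only cells as counterscreen. Cells preloaded 60 min with membrane potential dye plus 100 uM RO 20-1724, then compound 30 min; fluorescence read at 590 nm.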
Peg3 imprint: inducers of genomic imprint erasure in mouse ES cells; mouse ES Peg3-LacZ reporter, beta-gal luminescence, 40 h; Potency, µM (top dose mostly 60.7 µM), for inactives: at the top dose activity change, positive = activation, most hits filed as activators; hit rate 0.02% among 110,000; AID 1948
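Imprint erasure is scored as LacZ activity from the silenced maternal Peg3 allele in feeder-free female ES cells cultured 40 h with LIF. Luminescence is normalized to in-plate negative controls and fitted to the Hill equation.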
* = called active by the depositor; ? = inconclusive; · = no result given; [ ] = remark or other dose. Many of the other results were omitted from the sample, so hits are more common in it than they were. Unless noted, the call rests on the fitted dose curve; in most records, active means well fitted activation curve with a large enough effect; inconclusive means small, poorly fitted or top-dose-only effect; inactive means no such curve, though single readings can be large or run the other way. Potency means the concentration at half of the fitted maximal effect.

SMILES	HEK293 cAMP ctrl	TSHR ag	Peg3 imprint
COc1cccc(C(=O)Nc2cccc(-c3nc4ncccc4o3)c2C)c1	16µM*	?	-18%
Cc1nn2c(=O)cc(COC(=O)COc3ccc(F)cc3)nc2s1	·	·	-7%[10.9 µM]
CC1CCCCN1c1nc(-c2ccc(C(C)(C)C)cc2)nc2ccccc12 (centres undefined)	·	·	-7%[10.9 µM]
Cc1ccc2cc(C#N)c(NCCNC(=O)C3CCC3)nc2c1C	28%	·	-10%
COc1ccc(CCNC(=O)Cn2c(-c3nonc3N)nc3ccccc32)cc1OC	?	?	-7%
CC(C)CCn1c(=O)c2sccc2n2c(CCCC(=O)NC3CCC(C)CC3)nnc12 (centres undefined)	·	·	-4%[10.9 µM]
CC(Sc1nc(-c2ccccc2)c(C#N)c(=O)[nH]1)C(=O)Nc1ccc(F)cc1 (centres undefined)	·	·	-17%[10.9 µM]
COC(=O)c1cc(CSc2nnc(NC3CCCCC3)s2)oc1C	13µM*	?	-17%
C=C1CC[C@@H](O)C/C1=C/C=C1\CCC[C@]2(C)[C@@H]1CC[C@H]2[C@@H](C)CCCC(C)C	10%	4%	·
Cc1ccc(C)c(N2C(=O)CC(N3CCN(Cc4ccc5c(c4)OCO5)CC3)C2=O)c1 (centres undefined)	10%[11.4 µM]	15%[11.4 µM]	-6%
Cc1nc2cnc(Oc3ccccc3)nc2n(CCc2ccccc2)c1=O	1.6µM*	?	·
O=C(CSc1nnc(-c2cccnc2)n1Cc1ccco1)c1ccccc1	8%	4%	1%
Cc1ccccc1OCc1nc(-c2ccccc2)no1	?	?	-12%
COc1cc(-c2noc(C3CC(=O)N(c4cc(C)ccc4C)C3)n2)cc(OC)c1OC (centres undefined)	·	·	11%[10.9 µM]
O=C(Nc1ccccn1)c1c(O)c2cccc3c2n(c1=O)CCC3	5%	5%	4%
Clc1ccc(-c2nc3nc4ccccc4nc3n2Cc2ccco2)cc1	?	?	2%
CC(C)OC(=O)CSc1nnc(Cc2ccccc2)n1Cc1ccco1	5µM*	?	-4%
Cc1cc(C(=O)COC(=O)c2ccc3c(c2)OCO3)c(C)n1Cc1cccs1	?	?	-29%
CCCC(C(=O)NCc1ccco1)N(C(=O)CNS(=O)(=O)c1ccccc1)c1ccccc1OC (centres undefined)	25µM*	?	·
COc1ccc2cc(CN(Cc3ccco3)Cc3nnnn3C3CCCCC3)c(=O)[nH]c2c1	?	?	-17%
CCCC(C(=O)NCc1ccco1)N(C(=O)CNS(=O)(=O)c1ccc(Cl)cc1)C1CCCC1 (centres undefined)	7%	-9%	-10%
CC(=O)Oc1ccc(/C=C\C(=O)C[C@@H]2O[C@@H](Oc3cc(OC(C)=O)c4c(c3)O[C@@H](c3ccc(OC(C)=O)cc3)CC4=O)[C@H](OC(C)=O)[C@H](OC(C)=O)[C@@H]2OC(C)=O)cc1	-5%	-5%	·
CCCCCCn1c(SCC(C)C)nc2c1c(=O)[nH]c(=O)n2C	25µM*	?	0%
Cc1cc(C)nc(N2CCN(c3nnnn3-c3ccccc3)CC2)n1	?	?	3%
O=S(=O)(c1ccccc1)c1nc(-c2ccco2)oc1NCc1ccco1	16%	18%	-21%
SMILES	HEK293 cAMP ctrl	TSHR ag	Peg3 imprint
Cc1ccc(CCNC(=O)C2CC(=O)N(CCc3ccc(C)cc3)C2)cc1 (centres undefined)	·	·	-12%[10.9 µM]
CC(Oc1ccc(Br)cc1)C(=O)NCc1cccnc1 (centres undefined)	-6%	0%	·
COc1cc(OC)c(NC(=O)Nc2c(C)n(C)n(-c3ccccc3)c2=O)cc1Cl	·	·	-8%[10.9 µM]
CN1CCN(c2ccnc(-c3ccccc3C(F)(F)F)n2)CC1	32µM*	?	-24%
CCc1ccc(-c2nc(CN3CCC(C(=O)N4CCN(c5ccccn5)CC4)CC3)c(C)o2)cc1	14%	20%	-15%
Cc1cc2oc(=O)cc(CN3CCN(Cc4ccc5c(c4)OCO5)CC3)c2cc1C	-21%	2.5µM*	-16%
Cc1ccc(OCc2nnc(SCc3nc4ccccc4[nH]3)n2Cc2ccco2)cc1	32µM*	?	-6%
CCCCCNC(=O)c1c[nH]c2ccc(S(=O)(=O)N3CCC(C)CC3)cc2c1=O	·	·	-20%[10.9 µM]
Cc1ccc(-c2nn3c(-c4ccco4)nnc3c3ccccc23)cc1S(=O)(=O)NCC1CCCO1 (centres undefined)	20µM*	?	0%
CCC(=O)N1CCN(c2nc(-c3ccccc3)c3c(c2C#N)CCCC3)CC1	4µM*	?	-15%
Clc1ccccc1-c1nn2c(Cn3cnc4ccccc43)nnc2s1	27%	3.2µM*	-16%
CC(C)CNC(=O)CN(C1CCCCC1)S(C)(=O)=O	?	?	-16%
O=C(CSc1nc2ccccc2c(=O)n1Cc1ccco1)c1ccc(F)cc1	25µM*	?	-16%
Cc1ccc2c(c1)N(CC(=O)c1cccc(Cl)c1)C(=O)C(C)O2 (centres undefined)	20µM*	?	-2%
COc1ccccc1-c1nccc(N2CCN(C)CC2)n1	28%	26%	-14%
COc1ccc(Nc2ncnc3c2cnn3C)c(OC)c1	·	·	-12%[10.9 µM]
Cc1cccc(N(CC(=O)Nc2ccccc2C(F)(F)F)S(=O)(=O)c2ccccc2)c1C	·	·	-13%[10.9 µM]
COc1cccc(NC(=O)Cn2c(-c3nonc3N)nc3ccccc32)c1	·	·	-5%[10.9 µM]
CCOC(=O)c1cnc(SCC(=O)c2ccccc2)nc1N	29%	20%	-64%
Cc1ccccc1-c1nnc(SCC(=O)NC2CCCCC2)o1	32µM*	?	-18%
COc1ccc(-c2cc(C(F)(F)F)n3ncc(C(=O)NCC4CCCO4)c3n2)cc1 (centres undefined)	10µM*	?	5%
CCOC(=O)c1cnn(-c2nc(C)cc(C)n2)c1N	?	?	-25%
O=C(CSc1nc2ccccc2c(=O)n1Cc1ccc(C(=O)NC2CC2)cc1)NCc1ccco1	20%	23%	0%
CC(=O)CCc1ccccc1	18%	1%	0%
N#Cc1c(SCC(N)=O)nc(-c2ccccc2)c2c1CCCC2	20µM*	?	-5%
SMILES	HEK293 cAMP ctrl	TSHR ag	Peg3 imprint
CCCCn1nnc(NC(=O)c2sc3cc(Cl)ccc3c2Cl)n1	25µM*	?	-16%
COc1nc(Oc2ccc(=O)n(-c3ccccc3)n2)nc(N(C)C)n1	·	·	-12%[10.9 µM]
Fc1ccccc1	1%	4%	-1%
Cc1ccc2nc(-c3cccc(S(=O)(=O)N(C)C)c3)cn2c1	25µM*	?	-18%
CCOC(=O)c1ccc(COC(=O)c2nonc2N)cc1	2%	-1%[11.4 µM]	-5%
CCOC(=O)C1CCN(C(c2cccc(F)c2)c2c(O)cc(C)n(Cc3ccco3)c2=O)CC1 (centres undefined)	·	·	-4%[10.9 µM]
Cc1cc(Cl)ccc1NC(=O)c1cc(S(=O)(=O)N2CCOCC2)cn1C	·	·	-7%[10.9 µM]
O=S(=O)(O)c1ccc(N=Nc2ccccc2)cc1	-4%[11.4 µM]	-1%[11.4 µM]	-58%[10.9 µM]
CCOc1ccc(NC(=O)c2ccc3nc(C(C)C)oc3c2)cc1	·	·	-3%[10.9 µM]
O=C(c1cccc2c1-c1ccccc1/C2=N/O)N1CCCCC1	13µM*	?	-6%
O=C(Cn1c(=O)n2ncnc2c2c3c(sc21)CCCC3)c1ccccc1	25µM*	?	-9%
CN(C)c1cc(NC(=O)CN2CCOCC2)c2ccccc2n1	20µM*	?	7%
Cn1cc(/C(Cc2ccccc2)=N\O)c2ccccc21	29%	20µM*	3%
COc1ccc(Cl)cc1-c1nc(-c2ccncc2)no1	17%	9%	-1%
CCOC(=O)c1cnc(-n2nc(C)cc2C)nc1Nc1ccc(N(C)C)cc1	-8%	-14%	-22%
O=C(Nc1nccs1)c1c(O)c2cccc3c2n(c1=O)CCC3	1.3µM*	?	4%
COCC(=O)N(Cc1cc2cc(OC)ccc2[nH]c1=O)c1ccccc1	0%	-66%	2%
CCc1nn(Cc2cccc(F)c2)c(=O)c2cc3cc(C)ccc3n12	·	·	-9%[10.9 µM]
O=c1c2ccccc2c2ccccc2c(=O)n1-c1cc2c3ccccc3ccc2c2ccccc12	0%[11.4 µM]	-3%[11.4 µM]	1%[10.9 µM]
COCCNC(=O)c1ccccc1-c1nc(-c2ccccc2OC)no1	6%	18%	-11%
